From PubChem BioAssay
Most compounds without a hit are left out; they make up all but 9% or so of the library.
12-LOX inh – inhibitors of human 12S-lipoxygenase ALOX12. purified 12hLO, xylenol orange hydroperoxide absorbance. Potency, µM (titrated, usually from 108 µM), for the others: top-dose activity change, negative = inhibition, most hits filed as inhibitors. 580,000 compounds, 1.1% hits. P18054; also: % is scaled to controls: 0 for no effect and ±100 for the full control effect
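Purified human 12hLO at 150 nM in 25 mM Hepes, 0.01% Triton X-100, pH 7.0, preincubated 15 min at room temperature with compound. Reaction started with 40 uM arachidonic acid, 30 min at room temperature. Hydroperoxide measured by Fe-xylenol orange, 573/405 nm absorbance ratio.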
BAZ2B block – BAZ2B (human) inhibition | Q9UIF8 | AlphaScreen BAZ2B-H3K14Ac peptide displacement | Potency, µM (titrated, usually from 114 µM), for inactives: at the top dose activity change, negative = inhibition, most hits filed as inhibitors | 360,000 compounds, 4.4% hits; also: % is scaled to controls: 0 for no effect and ±100 for the full control effect; nearly all actives have a fitted effect of over 60% in size
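AlphaScreen luminescence quantifies BAZ2B engagement of H3K14Ac peptide; the protein and biotinylated peptide are both at 50 nM final, buffer PBS pH 7.4 with 0.01% Tween-20, all steps at room temperature.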
PLK1 PBD block – inhibitors of human PLK1 polo-box domain binding; P53350; Plk1 PBD binding of FITC phosphopeptide, fluorescence polarization; Potency, µM, inactives show max response, negative = inhibition, usual class: inhibitors; 360,000 compounds, 2.8% hits; AID 720504; also: series mostly up to about 57 µM; % is scaled to controls: 0 for no effect and ±100 for the full control effect; nearly all actives have a fitted effect of over 65% in size
G9a inh – inhibitors of human histone lysine methyltransferase G9a. G9a H3K9 monomethylation, AlphaScreen, 2 h. AID 504332. 350,000 compounds, 8.8% hits. Q96KQ7. Potency, µM (doses to about 102 µM), inactives show at the top dose activity, negative = inhibition, usual class: inhibitors; also: % is scaled to controls: 0 for no effect and ±100 for the full control effect; nearly all actives have a fitted effect of over 75% in size
Target sequence (Q96KQ7 913-1193 limits assumed): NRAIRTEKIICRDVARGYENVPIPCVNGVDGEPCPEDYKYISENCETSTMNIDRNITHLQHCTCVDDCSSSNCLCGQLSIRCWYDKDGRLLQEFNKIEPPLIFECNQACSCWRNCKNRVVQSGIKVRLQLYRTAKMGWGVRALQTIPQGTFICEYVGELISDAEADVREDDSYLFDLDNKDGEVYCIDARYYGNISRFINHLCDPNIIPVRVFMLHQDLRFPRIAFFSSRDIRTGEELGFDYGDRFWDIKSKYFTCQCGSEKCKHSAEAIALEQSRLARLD
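AlphaScreen read-out: biotin-H3K9 peptide (500 nM) methylation by 20 nM enzyme with 20 uM SAM, 2 h at room temperature after 15 min compound preincubation; anti-monomethyl H3K9 antibody plus donor/acceptor beads, 10 min dark.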
HP1b chromo inh – HP1-beta chromodomain-methylated histone interaction inhibition; P83916; AlphaScreen HP1-beta / biotin-H3K9me3 peptide binding; Potency, µM (top dose mostly 114 µM), without a hit: at the top dose activity change, negative = inhibition, most hits filed as inhibitors; 390,000 compounds, 0.56% hits; AID 540317; also: nearly all actives have a fitted effect of over 70% in size
Target sequence (P83916 whole entry, looked up): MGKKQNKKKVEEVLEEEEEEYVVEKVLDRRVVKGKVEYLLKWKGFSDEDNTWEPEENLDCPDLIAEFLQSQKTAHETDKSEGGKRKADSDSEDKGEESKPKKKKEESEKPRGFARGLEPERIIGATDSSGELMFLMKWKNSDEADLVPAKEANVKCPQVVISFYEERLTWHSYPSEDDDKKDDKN
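AlphaScreen: HP1-beta (50 nM) preformed 30 min with biotin-H3(1-18)K9me3 peptide (50 nM) in PBS pH 7.4, 0.01% Tween-20. Compound added for 30 min at RT, then streptavidin donor/nickel chelate acceptor beads (10 ug/mL) for 30 min.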
JMJD2A Tudor inh – blocks the human JMJD2A Tudor domain. O75164. AlphaScreen JMJD2A-Tudor / H3K4me3 peptide binding. Potency, µM (series often up to 114 µM), without a hit: at the highest dose activity change, negative = inhibition, hits mostly inhibitors. 390,000 compounds, 4.4% hits. AID 504339; also: % is scaled to controls: 0 for no effect and ±100 for the full control effect; nearly all actives have a fitted effect of over 50% in size
* hit, by the source's call; ? = inconclusive; . = not tested or not shown; ! = not confirmed by another sample; [ ] = another dose, or the depositor's remark. Calls follow the shape of the dose curve; as a rule, active = well fitted curve in the direction sought with a large enough effect; inconclusive = small, poorly fitted or top-dose-only effect, or another doubt; inactive = no such curve, though single readings can be large; an effect the other way counts as inactive or inconclusive. Potency is read from the fitted curve at half-maximal effect.

SMILES	12-LOX inh	BAZ2B block	PLK1 PBD block	G9a inh	HP1b chromo inh	JMJD2A Tudor inh
Cc1ccc(NC2=Nc3ccccc3CS2)cc1	356.6%	-0.3%	-4.6%	10µM*	12.7%	?
Cc1ccc(CNC(=O)CCCC(=O)Nc2cc(C)on2)cc1	11.2%	-6.6%	15µM*	.	?	15.8µM*
COc1cccc(CNC(=O)C2CCN(S(=O)(=O)c3c(C)nn(C)c3C)CC2)c1	1.8%	-4.3%	26.7µM*	10.0%	22.7%	-34.5%
Nc1cccc(-c2nnc3n2CCCCC3)c1	-2.4%	-4.2%	16.8µM*	17.8%	-12.4%	?
Clc1ccc(Cn2c(/C=C/c3ccco3)nc3ccccc32)cc1	17.8µM*	56.2µM*	-8.7%	3.16µM*	?	-26.5%
CN1c2ccccc2C(C)(C)[C@]12C=Cc1cc(O)ccc1O2	-75.6%	39.8µM*	-3.5%	?	?	56.2µM*
COc1cccc(Nc2ncnc3sccc23)c1	-2.6%	12.8%	-2.0%	-7.8%	39.3%	-1.4%
Cc1cc(C)nc(NS(=O)(=O)c2ccc(NC(=S)NC(=O)c3ccco3)cc2)n1	-104.6%	1.3%	-12.9%	50.1µM*	1.6%	-12.7%
Cc1nncn1CCN1C(=O)N(CCc2ccccc2)C2(CCNCC2)C1=O	-23.6%	.	.	.	.	.
NC(=O)CSc1oc(-c2ccco2)nc1S(=O)(=O)c1ccc(Br)cc1	?	?	-24.8%	28.2µM*	25.4%	-4.2%
Cc1ccc(NC(=O)CCC(=O)NCCO)cc1	69.7%	9.2%	-1.5%	1.2%	28.3%	2.2%
CCCOC(=S)N/C(=N\S(=O)(=O)c1ccccc1)c1ccccc1	35.5µM*	7.0%	28.2µM*	10µM*	-26.3%	-18.2%
CSc1ccc(S(=O)(=O)NCC(=O)OC(C)C(=O)NCc2ccccc2)cc1[N+](=O)[O-] (configuration not stated)	?	-5.3%	-7.4%	-5.9%	-2.4%	-27.1%
COc1ccc(N2CCN(C(=O)C(=O)c3c[nH]c4ccccc34)CC2)cc1	?	?	-12.4%	44.7µM*	-9.3%[57 µM]	?
CCN(c1cccc(C)c1)c1ncnc2nc[nH]c12	13.0%	9.9%	-6.9%	-25.0%	56.7%	-9.9%
COc1ccc(S(=O)(=O)N(C)c2ccc(C(=O)N3CCCC3)cc2)cc1OC	-8.3%	8.0%	-2.9%	15.7%	10.2%	-9.5%
O=S(=O)(/N=C(/NS(=O)(=O)c1ccccc1)c1ccccc1)c1ccccc1	-4.0%	-3.5%	-6.5%	?	37.9%	-17.5%
CC(C)NOC(=O)c1ccc(Cl)cc1	-2.0%	-9.7%	29.9µM*	-4.8%	4.7%	-19.6%
c1ccc(C2=Nn3c(Cn4nnc5ccccc54)nnc3SC2)cc1	8.6%	-5.3%	3.2%	?	27.4%	-6.6%
COc1ccc(OC)c(/C=N/NC(=O)c2ccc(=O)[nH]n2)c1	3.1%	-34.8%	-4.8%	-14.9%[59 µM]	12.5%[57 µM]	-13.2%
CCN(CCO)C(=O)c1ccc2oc(Cc3ccc(Cl)cc3)nc2c1	-5.0%	2.9%	-3.3%	44.4%	38.0%	-4.3%
O=S1OCCN1c1ccccc1 (configuration not stated)	-10.2%	-5.9%	33.6µM*	.	17.8%	-21.7%
COc1ccc(C(C#N)=C2C=CC(=NO)C(C)=C2Cl)cc1	20µM*	.	-25.4%	.	?	8.91µM*
CCc1ccc(C(=O)Nc2ccc3nn(-c4ccc(C)c(Cl)c4)nc3c2)cc1	-28.2%	-11.0%	.	-29.3%[59 µM]	18.8%	0.4%
Cc1ccc(NC(CC(=O)c2ccccc2)C(=O)O)cc1Cl (configuration not stated)	?	-8.0%	23.8µM*	.	13.7%	-22.1%[11.4 µM]
COc1cc2c(cc1OC)-c1cc(Nc3ccc(F)cc3)nc(=O)n1CC2	-15.1%	1.2%	-13.9%	23.8%	38.9%	-10.1%
